Laboratory results: PubChem BioAssay (EPA / NIEHS)
The source made the active and inactive calls. The calls were made as follows: active = hit-call score of the fitted dose curve at least 0.9, where 1 is the maximum; inactive = score below 0.9.

assay: ATG_GATA_CIS: Attagene CIS-FACTORIAL HepG2 Assay for human GATA Binding Protein (AID 2282944); details: HepG2 GATA cis-element reporter, Attagene multiplex mRNA; actives raise or lower the signal
Description: ATG_CIS is a cell-based, multiplexed-readout assay that uses HepG2, a human liver cell line, with measurements taken at 24 hours after chemical dosing in a 24-well plate.ATG_GATA_CIS is one of 52 assay component(s) measured or calculated from the ATG_CIS assay. It is designed to make measurements of mRNA induction, a form of inducible reporter, as detected with fluorescence intensity signals by Reverse transcription polymerase chain reaction (RT-PCR) and Capillary electrophoresis technology.Data from the assay component ATG_GATA_CIS was analyzed into 1 assay endpoint. This assay endpoint, ATG_GATA_CIS, was analyzed with bidirectional fitting relative to DMSO as the negative control and baseline of activity. Using a type of inducible reporter, measures of mRNA for gain or loss-of-signal activity can be used to understand the reporter gene at the transcription factor-level as they relate to the gene GATA1. Furthermore, this assay endpoint can be referred to as a primary readout, because this assay has produced multiple assay endpoints where this one serves a reporter gene function. To generalize the intended target to other relatable targets, this assay endpoint is annotated to the dna binding intended target family, where the subfamily is GATA proteins.
Human liver HepG2 cells are transiently transfected with multiple reporter transcription units (MRTUs) in 6-well plates using FuGene 6 reagent (Roche; 3 ml FuGene/1 mg DNA). The MRTU constructs are regulated by a cis-regulating element (promoter). […] A major difference between the CIS and TRANS system is that in CIS activities of endogenous TFs are measured, whereas the TRANS assay evaluates changes in activities of exogenous, chimeric NR-Gal4 proteins. […] At the end of 24 hour incubation, total RNA was isolated using TriZol reagent (Invitrogen). The isolated RNA is then reverse-transcribed using oligo(dT) primer and Mo-MLV reverse transcriptase (Invitrogen) with DNAse I (Ambion) treatment for 30 min. The one-tenth of the produced cDNA was amplified by PCR using Taq DNA polymerase (Invitrogen) and two reporter sequence-specific primers. The PCR products were fluorescently labeled by primer extension with 6-arboxyfluorescein (6-FAM) 5'-labeled reporter sequence-specific primer (2 min at 95 C, 20 s at 68 C and 10 min at 72 C) and these products were digested with 5U of HpaI (New England Biolabs) for 2h at 37 C. The fragments were purified using Qiaquick PCR columns (Qiagen), analyzed on an ABI 3130xL genetic analyzer (Applied Biosystems) with peak positions identified by using a set of X-rhodamine (ROX)-labeled MapMarker1000 molecular weight standards (BioVentures). The raw capillary electrophoresis data was processed using Attagraph software (Attagene).

outcome, inactive:
O=C(O)CCCCCCCC(=O)O, CC1CCC2CC1C2(C)C (stereo not given), Cc1ccc(C(=O)c2cc(O)c(O)c([N+](=O)[O-])c2)cc1, CCCC[n+]1ccccc1, CC(C)=CCCC(C)CC=O (stereo not given), Cc1cccc(C)c1[N+](=O)[O-], COc1ccc(NC(=O)CC(C)=O)cc1, CCCC/C=C\CCCCCCCCCC=O, CCCCNC(=O)NS(=O)(=O)c1ccc(C)cc1, CCCCCC(=O)OCCc1ccccc1, CC(C)(C)NC(N)=O, COc1c(Cl)c(Cl)c(Cl)c(Cl)c1Cl, COC(=O)c1ccc(C)cc1, CC(=O)OCCOC(C)=O, O=Cc1ccc(F)cc1, CCCCO, CC(=O)O[C@]1(C(C)=O)CC[C@H]2[C@@H]3C[C@H](C)C4=CC(=O)CC[C@]4(C)[C@H]3CC[C@@]21C, CC(C)=CCO, C=C(C)C(=O)NCCCN(C)C, CCCCCCCCCCCCCCCC(=O)OC[C@H](O)[C@H]1OC(=O)C(O)=C1O, Clc1sc(Cl)c(Cl)c1Cl, Nc1cc(Cl)c(O)c(Cl)c1, O=[N+]([O-])c1ccc(Nc2ccc(Nc3ccccc3)c(S(=O)(=O)O)c2)c([N+](=O)[O-])c1, CCCCC[Si](OCC)(OCC)OCC, c1ccc2sc(SN(C3CCCCC3)C3CCCCC3)nc2c1, OCCN1CCNCC1, O=C(O)c1cccc([N+](=O)[O-])c1, CCC(=O)OCCC(C)CCC=C(C)C (stereo not given), O=S(=O)(O)c1cccc2c(S(=O)(=O)O)cccc12, C=CC(=O)OCC(O)COc1ccccc1 (stereo not given), O=C(O)c1cccc(C(F)(F)F)c1, C=CCOc1nc(OCC=C)nc(OCC=C)n1, Nc1cc([N+](=O)[O-])ccc1Cl, COc1ccc(OC)c(OC)c1, O=[N+]([O-])c1cc(C(F)(F)F)ccc1Cl, Clc1ccc2c(c1)C(N1CCNCC1)=Nc1ccccc1O2, COc1ccc(Nc2ccccc2)c(C)c1, Cc1ccc(C=O)s1, Cc1c(Cl)c(=O)oc2cc(O)ccc12, c1ccc2[nH]ccc2c1
